From PubChem BioAssay
Calls of active or inactive are those of the source.

Experiments:
[1] = binders of probe aFSTL3 on microarray, primary screen, stem cell growth factor project, biochemical, small-molecule microarray, fluorescence 635/667 (AID 1064); conditions: higher = more signal;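 further: measures binding of the biotinylated anti-FSTL3 antibody to printed compounds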
[2] = binders from COS7 lysate, DM2A8 probe, primary screen, torsin A project, cell lysate, small-molecule microarray, fluorescence 635/667 (AID 1065); conditions: higher = more signal, COS7 lysate expressing mutant human TOR1A
[3] = binders of probe aFGF2 on microarray, primary screen, stem cell growth factor project, biochemical, small-molecule microarray, fluorescence 635/667 (AID 1067); conditions: higher = more signal;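 further: measures binding of biotinylated aFGF2 protein to printed compounds on slides; z-score merges feature fluorescence and signal-to-noise across triplicate slides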
[4] = binders of probe aFGF10 on microarray, primary screen, stem cell growth factor project, biochemical, small-molecule microarray, fluorescence 635/667 (AID 1071); conditions: higher = more signal;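 further: score merges 667 nm spot intensity and signal to noise from triplicate slides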
[5] = molecular target: Neurogenic locus notch homolog protein 2 (Homo sapiens) (UniProt Q04721); assay: Notch2 binders on small-molecule microarrays, primary screen, biochemical, small-molecule microarray, 635 nm fluorescence, stem cell growth factors (AID 1073); conditions: Notch2 binding, higher = more signal
[6] = molecular target: Pro-neuregulin-1, membrane-bound isoform (Homo sapiens) (UniProt Q02297); assay: NRG1 binders on small-molecule microarrays, primary screen, psychiatric disease protein project, biochemical, small-molecule microarray, fluorescence 635/667 (AID 1075); conditions: NRG1 binding, 635 nm fluorescence, higher = more signal;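 further: score combines 667 nm spot fluorescence with signal to noise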
[7] = system: Neuregulin-1 EGF-like domain; assay: binders of neuregulin-1 EGF-like domain, primary screen, biochemical, small-molecule microarray, 635 nm fluorescence (AID 1081); conditions: small-molecule microarray binding, higher = more signal;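 further: binding of the protein to compounds printed on small-molecule microarray slides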
[8] = FRG1 promoter luciferase signal modulators, primary screen, FRG1 inhibition for FSHD, cell-based, C2C12 myotubes, firefly/Renilla luciferase, luminescence (AID 1084); conditions: higher = more signal, called active from +8 up or from −8 down
[9] = binders of probe aFST on microarray, primary screen, stem cell growth factor project, biochemical, small-molecule microarray, fluorescence 635/667 (AID 1086); conditions: higher = more signal;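 further: score merges 667 nm fluorescence with signal-to-noise of each printed compound spot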
[10] = binders of probe aHhip on microarray, primary screen, stem cell growth factor project, biochemical, small-molecule microarray, fluorescence 635/667 (AID 1087); conditions: higher = more signal;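 further: score merges spot fluorescence at 667nm with spot signal to noise ratio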
[11] = system: PRMT1 (protein arginine N-methyltransferase 1); assay: PRMT1 binders on small-molecule microarrays, primary screen, biochemical, small-molecule microarray, 635 nm fluorescence (AID 1088); conditions: small-molecule microarray binding, higher = more signal;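 further: binding of Prmt1 protein to compounds spotted on small-molecule microarray slides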
[12] = yeast growth modulation, basal conditions, primary screen, YJM789 clinical isolate, OD600, 24 h (AID 1089);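 further: growth of clinical yeast isolate S. cerevisiae YJM 789 seeded 1000 cells per well; test concentration not given here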; conditions: S. cerevisiae YJM789 growth, higher = more signal, called active from +8 up or from −8 down
[13] = fission yeast growth modulation, primary screen, strain 972, OD600, 24 h, no modulator (AID 1090);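 further: basal condition with compound alone and no growth modifier present; test concentration not given here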; conditions: S. pombe 972 growth, higher = more signal, called active from +8 up or from −8 down
[14] = S. cerevisiae growth modulation with rapamycin, primary screen, strain BY4716, OD600, 96 h (AID 1091); conditions: higher = more signal, called active from +8 up or from −8 down; further: test concentration not given here
[15] = molecular target: Torsin-1A-interacting protein 2 (Homo sapiens) (UniProt Q8NFQ8); assay: LULL1 binders on small-molecule microarray, primary screen, cell lysate, human LULL1 lysate, 635/667 nm fluorescence (AID 1092); conditions: hLULL1 lysate binding, 635 nm fluorescence, higher = more signal;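 further: probe is lysate of COS7 cells overexpressing human LULL1; score merges per-feature 667 nm fluorescence with signal-to-noise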
[16] = E. coli growth modulation, two-sided OD650, primary screen, E. coli filamentation project, strain DRC41, 24 h (AID 1093); conditions: OD650, 24 h, higher = more signal, called active from +8 up or from −8 down;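 further: MC1000 strain lacking acrAB efflux and sulA so SOS filamentation is blocked; test concentration not given here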
[17] = small-molecule microarray binders of probe aLefty2, primary screen, biochemical, biotinylated probe, 635/667 nm fluorescence (AID 1094); conditions: higher = more signal;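 further: score merges spot fluorescence near 667 nm with spot signal-to-noise ratio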
[18] = system: Noggin (protein binding on small-molecule microarray); assay: Noggin binders on small-molecule microarray, primary screen, biochemical, 635/667 nm fluorescence (AID 1095); conditions: 635 nm fluorescence, higher = more signal;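 further: score merges 667 nm feature fluorescence with signal to noise over triplicate slides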
[19] = molecular target: Neurogenic locus notch homolog protein 3 (Homo sapiens) (UniProt Q9UM47); assay: NOTCH3 binders on small-molecule microarray, primary screen, biochemical, 635/667 nm fluorescence (AID 1096); conditions: NOTCH3 binding, 635 nm fluorescence, higher = more signal
[20] = small-molecule microarray binders of probe aEGFR, primary screen, biochemical, biotinylated probe, 635/667 nm fluorescence (AID 1097); conditions: higher = more signal;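 further: probe is a biotinylated anti-EGFR antibody binding compounds printed on slides; score combines fluorescence near 667 nm and signal to noise of each spot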

Pro-neuregulin-1, membrane-bound isoform (Homo sapiens), sequence (Q02297 whole entry, looked up, the tested form may be a part, canonical isoform): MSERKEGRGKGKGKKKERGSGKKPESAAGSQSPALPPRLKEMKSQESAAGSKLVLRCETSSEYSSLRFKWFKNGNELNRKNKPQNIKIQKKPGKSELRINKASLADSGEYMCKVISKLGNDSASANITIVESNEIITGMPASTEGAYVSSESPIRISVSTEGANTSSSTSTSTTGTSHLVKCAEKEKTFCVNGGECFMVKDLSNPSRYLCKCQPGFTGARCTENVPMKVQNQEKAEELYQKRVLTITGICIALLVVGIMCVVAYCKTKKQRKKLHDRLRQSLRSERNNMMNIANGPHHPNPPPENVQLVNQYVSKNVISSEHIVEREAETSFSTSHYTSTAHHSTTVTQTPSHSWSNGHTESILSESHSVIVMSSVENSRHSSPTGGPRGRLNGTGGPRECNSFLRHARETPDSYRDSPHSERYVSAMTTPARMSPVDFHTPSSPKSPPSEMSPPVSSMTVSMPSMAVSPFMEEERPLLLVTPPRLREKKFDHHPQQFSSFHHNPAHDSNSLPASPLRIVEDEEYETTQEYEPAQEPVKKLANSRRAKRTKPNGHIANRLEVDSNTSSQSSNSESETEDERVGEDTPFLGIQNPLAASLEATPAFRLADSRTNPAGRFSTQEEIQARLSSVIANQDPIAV
Neurogenic locus notch homolog protein 3 (Homo sapiens), sequence (Q9UM47 whole entry, looked up): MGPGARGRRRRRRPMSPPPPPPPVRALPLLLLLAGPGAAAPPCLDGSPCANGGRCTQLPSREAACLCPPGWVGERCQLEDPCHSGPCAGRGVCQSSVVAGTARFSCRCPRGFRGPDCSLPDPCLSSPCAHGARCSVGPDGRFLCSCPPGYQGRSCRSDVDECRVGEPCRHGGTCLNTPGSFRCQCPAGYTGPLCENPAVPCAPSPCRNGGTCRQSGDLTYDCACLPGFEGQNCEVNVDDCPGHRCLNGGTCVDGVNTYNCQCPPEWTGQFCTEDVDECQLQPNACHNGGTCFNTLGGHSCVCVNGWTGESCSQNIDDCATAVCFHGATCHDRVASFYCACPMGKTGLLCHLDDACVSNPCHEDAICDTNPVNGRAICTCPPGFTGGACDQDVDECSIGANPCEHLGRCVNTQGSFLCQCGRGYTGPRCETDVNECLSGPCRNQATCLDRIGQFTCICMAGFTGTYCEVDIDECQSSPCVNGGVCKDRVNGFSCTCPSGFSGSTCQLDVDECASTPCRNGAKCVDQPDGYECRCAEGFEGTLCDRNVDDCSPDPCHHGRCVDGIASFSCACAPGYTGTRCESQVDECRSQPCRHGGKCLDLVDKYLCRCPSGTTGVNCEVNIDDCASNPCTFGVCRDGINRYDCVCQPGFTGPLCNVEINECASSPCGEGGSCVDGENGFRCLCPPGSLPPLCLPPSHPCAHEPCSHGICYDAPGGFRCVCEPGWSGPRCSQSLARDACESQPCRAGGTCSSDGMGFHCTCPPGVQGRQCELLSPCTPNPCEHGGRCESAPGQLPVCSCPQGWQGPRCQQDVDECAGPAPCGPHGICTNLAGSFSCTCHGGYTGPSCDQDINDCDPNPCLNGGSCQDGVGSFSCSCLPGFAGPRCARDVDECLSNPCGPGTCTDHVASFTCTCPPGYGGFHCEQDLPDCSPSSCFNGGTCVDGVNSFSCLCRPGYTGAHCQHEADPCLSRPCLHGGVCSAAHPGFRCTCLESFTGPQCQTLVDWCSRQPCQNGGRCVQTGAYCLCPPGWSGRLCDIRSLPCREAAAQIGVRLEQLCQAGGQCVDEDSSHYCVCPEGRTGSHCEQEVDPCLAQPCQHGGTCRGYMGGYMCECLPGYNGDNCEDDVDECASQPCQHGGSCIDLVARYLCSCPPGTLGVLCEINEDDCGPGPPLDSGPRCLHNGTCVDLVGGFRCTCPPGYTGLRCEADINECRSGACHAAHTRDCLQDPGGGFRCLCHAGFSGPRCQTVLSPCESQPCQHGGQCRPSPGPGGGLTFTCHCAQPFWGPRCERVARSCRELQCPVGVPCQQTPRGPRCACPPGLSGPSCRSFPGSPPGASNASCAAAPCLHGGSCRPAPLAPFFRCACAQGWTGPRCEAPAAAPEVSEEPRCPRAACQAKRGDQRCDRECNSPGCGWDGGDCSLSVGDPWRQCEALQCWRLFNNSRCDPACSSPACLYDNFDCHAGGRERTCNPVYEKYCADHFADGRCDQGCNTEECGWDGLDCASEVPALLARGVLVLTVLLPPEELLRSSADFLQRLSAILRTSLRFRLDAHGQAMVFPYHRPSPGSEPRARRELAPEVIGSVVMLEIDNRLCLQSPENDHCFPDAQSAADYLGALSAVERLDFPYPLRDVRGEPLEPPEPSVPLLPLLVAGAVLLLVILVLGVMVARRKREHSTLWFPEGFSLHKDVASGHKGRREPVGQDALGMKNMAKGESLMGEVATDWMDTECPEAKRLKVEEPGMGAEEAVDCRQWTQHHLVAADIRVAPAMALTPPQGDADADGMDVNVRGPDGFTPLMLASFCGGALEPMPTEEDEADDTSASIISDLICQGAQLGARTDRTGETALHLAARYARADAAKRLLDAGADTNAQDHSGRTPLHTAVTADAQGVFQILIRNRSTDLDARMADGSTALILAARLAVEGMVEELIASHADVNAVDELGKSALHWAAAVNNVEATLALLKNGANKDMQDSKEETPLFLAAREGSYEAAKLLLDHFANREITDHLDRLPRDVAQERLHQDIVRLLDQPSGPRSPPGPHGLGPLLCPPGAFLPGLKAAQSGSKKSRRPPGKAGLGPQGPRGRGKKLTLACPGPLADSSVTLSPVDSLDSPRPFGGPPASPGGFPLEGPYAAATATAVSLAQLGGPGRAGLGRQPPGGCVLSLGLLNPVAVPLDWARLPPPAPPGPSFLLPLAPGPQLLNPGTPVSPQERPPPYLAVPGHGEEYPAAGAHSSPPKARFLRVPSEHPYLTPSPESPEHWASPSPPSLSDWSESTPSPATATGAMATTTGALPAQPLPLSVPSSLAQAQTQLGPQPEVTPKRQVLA
Torsin-1A-interacting protein 2 (Homo sapiens), sequence (Q8NFQ8 whole entry, looked up): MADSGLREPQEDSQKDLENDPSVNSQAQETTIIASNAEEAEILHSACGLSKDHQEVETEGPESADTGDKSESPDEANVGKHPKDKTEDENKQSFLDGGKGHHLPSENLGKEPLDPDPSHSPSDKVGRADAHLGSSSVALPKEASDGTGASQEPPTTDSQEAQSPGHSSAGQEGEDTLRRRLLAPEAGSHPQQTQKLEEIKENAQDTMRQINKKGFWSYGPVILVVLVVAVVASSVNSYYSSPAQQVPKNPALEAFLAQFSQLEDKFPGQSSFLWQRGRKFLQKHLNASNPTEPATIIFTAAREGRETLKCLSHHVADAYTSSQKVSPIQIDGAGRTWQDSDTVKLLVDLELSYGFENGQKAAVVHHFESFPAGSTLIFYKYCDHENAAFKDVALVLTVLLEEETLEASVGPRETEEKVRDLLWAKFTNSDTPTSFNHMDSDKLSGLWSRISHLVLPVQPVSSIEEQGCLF

SMILES | composite z-score [1] | composite z-score [2] | composite z-score [3] | composite z-score [4] | composite z-score [5] | composite z-score [6] | composite z-score [7] | z-score [8] | composite z-score [9] | composite z-score [10] | composite z-score [11] | z-score [12] | z-score [13] | z-score [14] | composite z-score [15] | z-score [16] | composite z-score [17] | composite z-score [18] | composite z-score [19] | composite z-score [20]
CN1C(=O)C2C(C1=O)C1C=C(CCCO)C2C(c2ccc(CN3CCCC3)cc2)N1C (stereo not given) | 0.192 | 0.249 | -0.0902 | -0.302 | -0.291 | 0.0016 | 0.725 | 0.243 (inactive) | -0.424 | 0.0749 | -0.0446 | -0.363 (inactive) | 0.652 (inactive) | -0.14 (inactive) | -0.0999 | 0.145 (inactive) | -0.193 | -0.347 | -0.575 | -0.133
CCOC(=O)CCN1C(=O)[C@H]2[C@H]3[C@H](O)[C@H](O)CC(=NNC(=O)OCc4ccc(OC)cc4)[C@@H]3CC[C@H]2C1=O | -0.468 | 0.336 | -0.15 | 0.0569 | 0.0846 | 0.863 | 0.574 | 0.455 (inactive) | 0.15 | 0.251 | 0.372 | -0.162 (inactive) | 0.151 (inactive) | -0.3 (inactive) | 0.97 | 0.0856 (inactive) | -0.157 | 0.38 | 1.08 | -0.0986
CN1C(=O)C2C=CC(C(O)C(c3ccccc3)c3ccccc3)N(NC(=O)OC(C)(C)C)C2C1=O (stereo not given) | 1.16 | 0.868 | 0.448 | 1.09 | 1.73 | 1.99 | 1.22 | 0.745 (inactive) | 1.79 | -0.116 | 1.42 | -1.79 (inactive) | -4.38 (inactive) | -0.512 (inactive) | 3.35 | -0.805 (inactive) | 0.59 | -0.168 | 1.09 | 0.311
CO[C@@H]1COC(=O)[C@H](C)NC(=O)[C@@H](C)COC(=O)CCC[C@H]1C | -0.438 | 0.402 | -0.116 | 0.686 | 0.183 | -0.0231 | 1.13 | 0.227 (inactive) | -0.163 | -0.0296 | 1.27 | -0.11 (inactive) | 0.381 (inactive) | -1.14 (inactive) | 2.11 | -0.183 (inactive) | -0.179 | 0.209 | -0.0217 | 0.136
COC(=O)[C@@]1(Cc2ccc(F)cc2)[C@H]2c3cc(C(=O)N(C)C)n(Cc4ccc(OC)c(OC)c4)c3C[C@H]2CN1C(=O)c1ccccc1 | 0.257 | -0.0565 | 0.184 | 0.551 | 1.56 | 0.641 | 1.44 | 0.619 (inactive) | 0.169 | 0.402 | -1.32 | 0.0573 (inactive) | -0.636 (inactive) | -0.249 (inactive) | 1.54 | -0.31 (inactive) | 0.498 | -0.344 | -0.309 | 0.365
COc1ccc([Si](C)(C)[C@@H]2[C@@H](CC(=O)N3CCC[C@H]3CO)O[C@]3(C(=O)N(Cc4cccc(N5CCC5=O)c4)c4ccccc43)[C@H]2C)cc1 | -0.0723 | 0.461 | -0.0715 | 0.45 | 0.322 | 1.51 | 1.14 | -0.548 (inactive) | -0.187 | 0.107 | 1.54 | -0.569 (inactive) | -0.184 (inactive) | 0.284 (inactive) | 2.64 | 0.37 (inactive) | -0.0204 | 1.5 | 1.15 | -0.0953
CO[C@@H]1COC(=O)[C@@H]2CCCN2C(=O)[C@@H](C)COC(=O)[C@H](COCc2ccccc2)NC(=O)CC=C[C@H]1C | -0.451 | 0.32 | -0.112 | 0.451 | 0.433 | 0.101 | 0.253 | -0.0485 (inactive) | 0.79 | -0.0645 | 0.705 | 0.953 (inactive) | 0.263 (inactive) | 0.458 (inactive) | 0.445 | -1.99 (inactive) | -0.236 | 0.529 | 0.554 | -0.198
CO[C@@H]1COC(=O)CC=C[C@@H](C)[C@H](OC)COC(=O)[C@H](COCc2ccccc2)NC(=O)CC=C[C@H]1C | 0.0122 | 0.843 | -0.0775 | -0.0228 | -0.0992 | -0.673 | -0.831 | -0.886 (inactive) | -0.455 | -0.0618 | 0.234 | 0.122 (inactive) | -0.556 (inactive) | -0.0857 (inactive) | -1.32 | 0.024 (inactive) | -0.185 | 0.846 | -0.778 | -0.231
CCOC(=O)[C@H](Cc1ccccc1)NC(=O)CCC1CC(OC(=O)NCCc2ccc(F)cc2)CC2(CCCC(COC(=O)NCC(c3ccccc3)c3ccccc3)O2)O1 (stereo not given in full) | -0.183 | 0.0877 | -0.0785 | 0.627 | 0.823 | 0.852 | 0.919 | 2.14 (inactive) | 0.486 | 0.0053 | 1.57 | 0.378 (inactive) | 0.745 (inactive) | -0.436 (inactive) | 2.18 | 0.0565 (inactive) | -0.199 | 0.538 | 1.14 | -0.139
